Screening data: PubChem BioAssay, several laboratories
PTEN del growth = suppresses growth of cells with PTEN deletion | HCT116 PTEN-null viability, CellTiter-Glo, 60 h; hits give low values | viability, % at 10 µM | hit rate 1.2% among 140,000 | AID 827;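 active = viability at or below a set limit, 4 SD under the median of all tested compounds, cut at about 3.7% in these data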;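 also: PTEN knockout HCT116 line with beta catenin targeted HCT116 as companion control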
Insulin prom up = MIN6 insulin promoter up-regulation; MIN6 insulin promoter-GFP reporter, high-content imaging; hits give high values; z-score at 5 µM; hit rate 0.3% among 190,000; AID 1625;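 active = z-score above 3 at 5 µM with at least 500 cells counted in the well; inconclusive = wells under 500 cells, flagged as cytotoxic or low count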
bCat KO growth = beta-catenin-lacking colon tumor cell growth suppression; HCT116 beta-catenin knockout viability, CellTiter-Glo, 60 h; hits give low values; viability, % at 10 µM; hit rate 1.5% among 140,000; AID 818;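 active = viability at or under a set limit, the compound median less 4 SD, cut at about 6% in these data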
Autophagy mod = modulators of autophagy | MEF GFP-LC3 puncta imaging; test concentration mostly 10 µM | calls only at 10 µM (by protocol) | hit rate 0.98% among 190,000 | AID 463193;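 active = percentage of spot-positive cells more than 3 SD above its plate mean, without a fluorescence outlier flag or 80% toxicity; inconclusive = no clear call, values can overlap the other calls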
Insulin prom inh = TRM-6 insulin promoter activity inhibition. TRM-6 cells (human fetal islet line), insulin promoter-eGFP reporter, imaging; reporter expression induced with tamoxifen. inhibition, % at 2 µM. hit rate 0.9% among 130,000;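 active = inhibition above the mean plus 3 SD, with well images judged a real hit on visual review, cut at about 60% in these data, passing the limit was not always enough; inconclusive = inhibition over the cutoff but images rejected on review; inactive = inhibition not above the cutoff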
Lmaj promast = Leishmania major promastigote growth inhibition. inhibition, % at 10 µM. AID 1063. hit rate 9% among 200,000. Leishmania major promastigotes, resazurin fluorescence viability; in the data active = inhibition above about 50%;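 also: promastigotes grown with compound for 44 hours at 28 °C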
Of the large screens only hits and unclear results are named; the others gave an inactive call. An excerpt weighted towards active compounds, which were near 9.6% of everything screened.

COc1ccc(/C=C2\SC(=O)N(CCNC(=O)C3CC4C=CC3C4)C2=O)cc1 (stereo unspecified)	Lmaj promast 96 (no result: PTEN del growth, bCat KO growth)
NC(=O)C1CCN(CC(=O)Nc2ccccc2Sc2ccc(Cl)cc2)CC1	Lmaj promast 93.0 (no result: Insulin prom inh)
COc1ccc(CC2(CO)CCN(CC3=CC[C@H]4C[C@@H]3C4(C)C)CC2)cc1	Lmaj promast 82 (no result: PTEN del growth, bCat KO growth, Insulin prom inh)
CC(=O)Nc1ccc(S(=O)(=O)N2CCC(NC(C)=O)(c3cccc(F)c3)CC2)cc1	none
Cc1cccc(NC(=O)CC2C(=O)NCCN2C(=S)Nc2ccccc2)c1 (stereo unspecified)	none (no result: Insulin prom inh)
C#CCSc1nc(N)c2c(n1)OC(N)=C(C#N)C2c1cccnc1 (stereo unspecified)	Lmaj promast 76.0 (no result: PTEN del growth, bCat KO growth)
N#CC1=C(N)NC(SCc2ccc(Cl)cc2)=C(C#N)C12CCCCC2	Lmaj promast 99 (no result: Insulin prom up)
COCCn1cnc2c1c(=O)n(CC(=O)OCC(=O)NCC(F)(F)F)c(=O)n2Cc1ccccc1	none (no result: Insulin prom inh)
Cc1cc(Cl)c(OCCOCCN2CCCC(C)C2)c(Br)c1 (stereo unspecified)	Lmaj promast 99 (no result: PTEN del growth, bCat KO growth, Insulin prom inh)
O=C(NC1CCN(Cc2ccccc2)CC1)C12CC3CC(CC(C3)C1)C2	Lmaj promast 88 (no result: Insulin prom up)
CC(C)CNC(=O)CSc1nnc(-c2cccc(S(=O)(=O)N3CCCCC3)c2)o1	Insulin prom up 4.75
Cc1ccc(N/N=C2\CS(=O)(=O)N(C)c3ccsc32)cc1	none (no result: PTEN del growth, bCat KO growth)
O=C(Oc1c(CN2CCOCC2)cc(Cl)c2cccnc12)c1cccs1	Lmaj promast 100 (no result: PTEN del growth, bCat KO growth, Insulin prom inh)
O=C(NCCCN1CCCC1)c1ccc(CSCc2cccc(Cl)c2)o1	Lmaj promast 99
Cc1ccc(C(=O)COC(=O)c2ccc3c(c2)C(=O)N(c2cccc4ncccc24)C3=O)cc1	Lmaj promast 76
O=C(O/N=C1\CCCc2ccccc21)c1ccc(F)cc1	none
O=C(N/N=C/c1cn[nH]c1-c1ccc(Cl)cc1)c1ccc([N+](=O)[O-])cc1	none (no result: PTEN del growth, bCat KO growth, Insulin prom inh)
c1ccc(-c2nnc(OCCN3CCOCC3)c3ccccc23)cc1	Lmaj promast 83
CC(CCC(=O)Nc1nncs1)C(=O)O (stereo unspecified)	none (no result: Autophagy mod, Insulin prom inh)
CC(C)(C)N(Cc1ccccc1)C(=O)CSc1nnc(CNc2ccc(F)cc2)o1	Lmaj promast 100
O=C(CN1CCCCC1)Nc1ccc(F)c(Cl)c1	none
CN(CCOC(=O)c1cccc(Br)c1)C(C)(C)C	none
Cn1c(-c2ccccc2)c(C(=O)CCl)c2ccccc21	Lmaj promast 98 (no result: PTEN del growth, bCat KO growth, Insulin prom inh)
Cc1ccc(NC(=O)C2CCN(S(=O)(=O)c3ccc(F)cc3)CC2)cc1	Lmaj promast 99
CCc1ccc(C2(C)SC(NC(C)=O)=NN2C(C)=O)cc1 (stereo unspecified)	none
Cc1c(CN2CCC(CO)(CC3CCCCO3)CC2)cnn1C (stereo unspecified)	none (no result: PTEN del growth, bCat KO growth, Insulin prom inh)
COc1cc(C(=O)O/N=C2/C=CC(=O)C(C)=C2C)cc(OC)c1OC	PTEN del growth 2.5, Lmaj promast 100
Cc1cc(C)cc(NC(=O)c2oc3ccccc3c2COc2ccccc2)c1	Lmaj promast 89
CCN1C(=O)C(O)(C2COC(C)(C)CC2=O)c2cc(Br)ccc21 (stereo unspecified)	Autophagy mod active (no result: Insulin prom up)
COc1cc(Cl)c(C)cc1NC(=O)CCCn1c(=O)oc2ccccc21	Lmaj promast 53
CC(Oc1ccccc1)C(=O)NC1CCN(Cc2ccccc2)CC1 (stereo unspecified)	Lmaj promast 91
COc1ccc(CNC(=S)NCc2ccc(OC)cc2)cc1	none (no result: PTEN del growth, bCat KO growth, Insulin prom inh)
Fc1ccc(C2CCCN2Cc2nc(CC3CC3)no2)cc1 (stereo unspecified)	Lmaj promast 57 (no result: PTEN del growth, bCat KO growth, Insulin prom inh)
COc1ccc2oc(C(=O)NN3C(C)CCCC3C)c(C)c2c1 (stereo unspecified)	none (no result: PTEN del growth, bCat KO growth, Insulin prom inh)
COc1ccc(Nc2nc3ccc(C)cc3cc2C#N)c(OC)c1	none (no result: Insulin prom inh)
O=C(Nc1ccccc1)OC1C2CCC1C(N1CCCCC1)CC2 (stereo unspecified)	none
N#Cc1c(-c2ccco2)cc(-c2cccnc2)nc1N	none
COc1ccccc1NC(=O)CC1C(=O)NCCN1C(=O)Nc1ccc(Cl)c(Cl)c1 (stereo unspecified)	Lmaj promast 67 (no result: Insulin prom up)
Cc1cccc(-c2nnc3n2N=C(c2ccccc2)CS3)c1	none (no result: Insulin prom inh)
Cc1cc(C)c(S(=O)(=O)N2CCN(CCN3C(=O)c4cccc5cccc(c45)C3=O)CC2)cc1[N+](=O)[O-]	Lmaj promast 53
CSc1ncccc1C(=O)OCC(=O)Nc1ccc(S(=O)(=O)N2CCCC2)cc1	none
CCSc1nnc(NC(=O)c2cnccn2)s1	none (no result: PTEN del growth, bCat KO growth, Autophagy mod, Insulin prom inh, Lmaj promast)
CCNC(=O)COc1ccc(CC)cc1	none
Cc1cc2[nH]c3ccccc3c2c(C)n1	none
CC1CCN(C2CCN(S(=O)(=O)c3ccc(F)cc3)CC2)CC1	Lmaj promast 90
Cn1cnnc1Sc1ccc(C(=O)OCC(=O)Nc2ccccc2)cc1[N+](=O)[O-]	none
O=C(CCl)N(c1ccc(Cl)cc1)c1c[nH]c2ccccc12	PTEN del growth 1.8, Insulin prom up inconclusive, bCat KO growth 1.7, Lmaj promast 100.4
COc1cccc(/C=N/Nc2nc3ccccc3[nH]2)c1O	none (no result: PTEN del growth, bCat KO growth, Autophagy mod, Insulin prom inh, Lmaj promast)
Cn1c(SCC#N)nc2ccccc2c1=O	none (no result: PTEN del growth, bCat KO growth, Autophagy mod, Insulin prom inh, Lmaj promast)
CC1CCCCN1c1nc2nonc2nc1N1CCCCC1C (stereo unspecified)	none (no result: Insulin prom up)
CCN(CC)CCNCc1ccc(-c2ccc(Cl)cc2)o1	Lmaj promast 91
S=C(NCCSCc1ccc(Cl)cc1Cl)Nc1ccccc1	Lmaj promast 84
C=CCn1c(SCc2cc(C(C)=O)ccc2OCC)nc2ccccc2c1=O	Lmaj promast 97
CC(C)(C)NC(=O)c1cccc(NC(=O)c2ccco2)c1	none
COc1ccc(OC)c(C(=O)CSc2nnnn2C)c1	none
COc1ccc(-n2nnc3c(=O)n(CC(=O)N4CCCc5ccccc54)cnc32)cc1	none (no result: PTEN del growth, bCat KO growth, Insulin prom inh)
OCCN=c1cc(-c2ccccc2)oc2ccc(Cl)cc12	Lmaj promast 84
O=C(c1ccc2c3c(cccc13)CC2)C1CCCN(Cc2cccnc2)C1 (stereo unspecified)	Lmaj promast 96 (no result: PTEN del growth, bCat KO growth, Insulin prom inh)
S=C(NCCc1ccccc1)Nc1cccc2cnccc12	Insulin prom inh 73 (no result: PTEN del growth, bCat KO growth)
Cc1cc(Cl)ccc1NC(=O)CCC(=O)N/N=C/c1cc([N+](=O)[O-])ccc1O	Lmaj promast 92 (no result: PTEN del growth, Insulin prom up, bCat KO growth, Insulin prom inh)
Cc1cc(=O)oc2cc(Oc3ccc([N+](=O)[O-])cc3[N+](=O)[O-])ccc12	Lmaj promast 86
CCCN(CCC)c1nc(C)cc(C(C#N)c2nc3ccccc3o2)n1 (stereo unspecified)	Autophagy mod active (no result: Insulin prom inh)
O=c1c2ccccc2cnn1-c1ccc(Cl)nn1	none (no result: PTEN del growth, bCat KO growth)
CCNc1nc(NCC)n2c(SCC(=O)O)nnc2n1	none (no result: Insulin prom inh)
Cc1ccc(S(=O)(=O)/N=C2/NC(=O)/C(=C/c3ccccn3)S2)cc1	none (no result: PTEN del growth, bCat KO growth)
CC(Nc1cc(=O)n(C)c(=O)[nH]1)c1ccccc1 (stereo unspecified)	none
